About 83,000 compounds went through this panel and 20% of them were active in at least one assay; those are over-represented in the sample as a whole.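 How to read the values: 0–100, growth inhibition (40 = 60% inhibited); 0, no net growth; -100 to 0, cell death (-40 = 40% of starting cells died; -100 = all dead).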 Values without a mark were called inactive. Active and inactive are the calls of the source. The calls were made as follows: active = growth percent below 10; inactive = the rest.
What follows are compounds tested on HT29 colon (assay: NCI-60 one-dose screen, 48 h (100 = growth as untreated, 0 = no growth, -100 = all killed)). Details: 10 µM unless noted.

Question: `Cn1[nH]cc(/C=N/C(N)=O)c1=O` was tested. Which growth did it give?
Answer: 115%

Question: `Nc1ccc2c(c1)/C(=N/O)c1cc([N+](=O)[O-])ccc1-2` was tested. Which growth did it give?
Answer: 88.7%

Question: For `CC(=O)n1c2ccccc2c2ccccc21`, which growth is on record?
Answer: 105%

Question: How did the growth turn out when `Fc1ccc(-c2nnc(/C=C/c3cn(-c4ccccc4)nc3-c3ccccc3)o2)cc1` was run?
Answer: 88.5%

Question: For `COc1cc(/C=C/C(=O)c2ccc(F)cc2)ccc1OCCCCCOc1cc2c(cc1OC)C(=O)N1CCCC1C=N2` (configuration not stated), which growth is on record?
Answer: -18.8% (active)

Question: For `O=C(Nc1nc(-c2ccccc2)cs1)c1cc(O)c(O)c(O)c1`, which growth is on record?
Answer: 80.8%

Question: `O=C1/C(=C/c2ccc3cccc(Cl)c3n2)SC(=S)N1CCc1ccc(O)cc1` was tested. Which growth did it give?
Answer: 107%

Question: With `Nc1ncc(-c2cnn(C3CCNCC3)c2)cc1-c1nc2cc(Cl)ccc2o1` as the compound, how does the growth read?
Answer: -100% (active)

Question: How did the growth turn out when `O=C(NCCc1ccccc1)C1CCC(=O)N1Cc1ccc(Br)cc1` (configuration not stated) was run?
Answer: 85.6%

Question: With `Cn1c(=O)c2c(nc(Br)n2CCC(=O)Nc2ccc(F)cc2)n(C)c1=O` as the compound, how does the growth read?
Answer: 96.3%

Question: With `Cc1cc(C(C)(C)C)cc(C)c1CC1=NCCN1` as the compound, how does the growth read?
Answer: 105%

Question: With `CCOc1cc(C(C)(C)C)ccc1C1=N[C@H](c2ccc(Cl)cc2)[C@H](c2ccc(Cl)cc2)N1C(=O)N1CCN(CC#Cc2cccc3c2CN([C@@H]2CCC(=O)NC2=O)C3=O)CC1` as the compound, how does the growth read?
Answer: 12.6%

Question: For `NC(=O)c1ncn([C@@H]2O[C@H](CO)[C@@H](O)[C@H]2O)n1`, which growth is on record?
Answer: 52.5%

Question: Which growth does the source give for `CCCCC1Nc2nc(SC)n(C)c(=O)c2CN(Cc2ccccc2)C1=O` (configuration not stated) here?
Answer: 105%

Question: With `Cc1c(C)c(N2C(=O)C=CC2=O)c(C)c(C)c1N1C(=O)C=CC1=O` as the compound, how does the growth read?
Answer: 110%

Question: With `c1ccc2cc(C[n+]3ccn(CCCCCCCn4cc[n+](Cc5ccc6ccccc6c5)c4)c3)ccc2c1` as the compound, how does the growth read?
Answer: 10.4%

Question: With `Cc1c(NCc2nnc3n(Cc4ccccc4)c(=O)c4c5c(sc4n23)CCCC5)c(=O)n(-c2ccccc2)n1C` as the compound, how does the growth read?
Answer: 77.2%

Question: Which growth does the source give for `N#CCNc1ccccc1N` here?
Answer: 86.4%

Question: For `Cc1cc(NC(=O)Nc2cc(Cl)ccc2C)no1`, which growth is on record?
Answer: 106%

Question: For `COc1cc(C(=O)/C=C/c2cccnc2Nc2ccccc2)cc(OC)c1OC`, which growth is on record?
Answer: -70.2% (active)

Question: With `O=[N+]([O-])c1cnc(Sc2ccncn2)c([N+](=O)[O-])c1` as the compound, how does the growth read?
Answer: 76.5%

Question: With `O=C(Nc1cccc2ccccc12)c1cc2c(cc1Br)OCO2` as the compound, how does the growth read?
Answer: 101%

Question: With `CCCCCCCCCCC[C@@H](C[C@H]1OC(=O)[C@H]1CCCCCC)OC(=O)[C@@H](CC(C)C)NC=O` as the compound, how does the growth read?
Answer: 38.4%

Question: How did the growth turn out when `CCOC(=O)c1c2c(c(C)n1Cc1ccccc1)-c1nc(N)ncc1CC2` was run?
Answer: 115%

Question: How did the growth turn out when `Clc1ccc(CCC(Cn2ccnc2)Sc2c(Cl)cccc2Cl)cc1` (configuration not stated) was run?
Answer: 26.7%

Question: Which growth does the source give for `CN1COc2ccc3ccccc3c2C1` here?
Answer: 99.2%

Question: For `O=C(Nc1cccc([N+](=O)[O-])c1)c1cccc(C(=O)Nc2cccc([N+](=O)[O-])c2)c1`, which growth is on record?
Answer: 88.5%

Question: With `ClC1C2CC(c3ccccc32)C1Cl` (configuration not stated) as the compound, how does the growth read?
Answer: 100%

Question: Which growth does the source give for `O=C1c2ccccc2-c2c1nc1ccccc1[n+]2[O-]` here?
Answer: 105%

Question: How did the growth turn out when `NC(=Nc1ccccc1)SCCCCSC(N)=Nc1ccccc1` was run?
Answer: 94.8%

Question: With `CC12CCC3C(CCC4CC(=O)/C(=C\O)CC43C)C1CCC(=O)O2` (configuration not stated) as the compound, how does the growth read?
Answer: 108%

Question: Which growth does the source give for `Cc1cc(CC(=O)O)n(C)c1C(=O)c1ccc(Cl)cc1` here?
Answer: 109%

Question: How did the growth turn out when `CCN(CC)CCCCNc1c2ccccc2[n+](C)c2c1[nH]c1ccccc12` was run?
Answer: 0.443% (active)

Question: Which growth does the source give for `CCN1C2=C(SC(=S)C1=C1SC(C(=O)OC)=C(C(=O)OC)S1)SC(=Nc1ccc(OC)cc1)C2=O` here?
Answer: -6.07% (active)

Question: With `CN(CC(=O)Nc1nc2ccccc2[nH]1)S(=O)(=O)c1ccc(Cl)cc1` as the compound, how does the growth read?
Answer: 64.7%

Question: `CCOC(=O)C(Cc1ccccc1)(C(=O)OCC)C(Br)C(=O)c1ccccc1` (configuration not stated) was tested. Which growth did it give?
Answer: 69.7%

Question: How did the growth turn out when `Cc1ccccc1NC(=O)c1cc2ccccc2cc1O` was run?
Answer: 111%
